# Assay results taken from PubChem BioAssay (NCATS).
# Several values for one entry are separate records, joined by “and”; a condition that tells them apart may be missing. Identical values can stand only once. Results filed as inconclusive are left out. A number with no mark means an inactive call. Activity calls are given as the source filed them. Calls follow the shape of the dose curve; as a rule, active = well fitted inhibition curve with a large enough effect; inconclusive = small, poorly fitted or top-dose-only effect; inactive = flat fitted curve, though single readings scatter. *1 amine or outer side, *2 acyl side, *3 side chain or, on linkers, in order; H or OH if unused. Where a SMILES comes first, the peptide text is derived from it. [ ]: non-standard residue; d: D form. X5 = CC(CC(O[*:1])C(=O)[*:2])C(=O)O; NMeV = CN[CH](C(=O)O)C(C)C; NMeA = CN[CH](C)C(=O)O; βAla = NCCC(=O)O
# Tested on: KB-3-1
# Experiment: Cytotoxic Profiling of Annotated Libraries Using Quantitative High-Throughput Screening (AID 1296008); also: nearly all actives have a fitted effect of over 60% in size
# Details: Five cell lines viability, CellTiter-Glo ATP luminescence, 48-72 h; max response: stronger effect = lower value
# Description: Cell-based phenotypic screening is a commonly used approach to discover biological pathways, novel drug targets, chemical probes and high-quality hit-to-lead molecules. Many hits identified from high-throughput screening campaign are ruled out through a series of follow-up potency, selectivity/specificity, and cytotoxicity assays. Prioritization of molecules with little or no cytotoxicity for a more in-depth downstream evaluation influence the future direction of projects, so cytotoxicity profiling of the screening libraries at early stage is essential for increasing the likelihood of candidate success. […] For the annotated library, we also examined the primary targets and mechanistic pathways regularly associated with cell death. To our knowledge, this is the first study to use high-throughput screening to profile large libraries for cytotoxicity assessment in both normal and cancer cell lines. In summary, the results generated here constitutes a valuable resource for the scientific community and provides insight on identifying cytotoxic compounds with particular mechanisms of action, and prioritizing compounds with suitable cytotoxicity profile for further evaluation.
# A pintool (Kalypsys) was used to transfer 23 nL of compound solution to the 1536-well assay plates. After 48 or 72 hr incubation at 37 degree Celsius, 5% CO2 and 95% humidity, 2.5 uL of CellTiter-Glo (Promega) was dispensed into each well using a dispenser (Aspect Automation, St. Paul, MN) with solenoid valves (Lee Valves, Westbrook CT). Plates were left at room temperature for 10 min before imaging the ATP-coupled luminescence using a ViewLux microplate imager (PerkinElmer, Waltham, MA).
# % is scaled to controls: 0 for no effect and ±100 for the full control effect; potency is read from the fitted curve at half-maximal effect.
SMILES,outcome,max response,Potency
COC1C=CC23c4cc5c(cc4COC2(O)CN(C)C3C1)OCO5 (stereo not given),inactive,,
CCCCCn1cc(C(=O)C2C(C)(C)C2(C)C)c2ccccc21,,5.27%,
C[C@]12CCC(=O)C[C@@H]1CC[C@@H]1[C@@H]2CC[C@@]2(C)[C@H]1CC[C@]2(C)O,,-6.75%,
CO[C@@H]1C[C@H](O[C@H]2CC[C@@]3(C)C(CCC4C3CC[C@]3(C)[C@@H](C5=CC(=O)OC5)[C@@H](OC(C)=O)CC43O)C2)O[C@H](C)[C@@H]1O[C@H]1O[C@H](CO[C@@H]2O[C@H](CO)[C@@H](O)[C@H](O)[C@H]2O)[C@@H](O)[C@H](O)[C@H]1O (stereo not given in full),,,979 nM (active)
CCC(=O)O[C@H]1[C@@H](N2CCCCC2)C[C@H]2[C@@H]3CC[C@H]4C[C@H](OC(C)=O)[C@@H](N5CCCCC5)C[C@]4(C)[C@H]3CC[C@@]21C,,-10.6%,
Cc1cccc(NC(=O)c2ccc(C(F)(F)F)cc2C(=O)O)n1,inactive,,
COc1cc(C[C@H](C)N)c(OC)cc1C,,-5.3%,
Cc1ccc2c(c1)[C@]13CCCC[C@@H]1[C@H](C2)N(C)CC3,,-5.13%,
CC(C)[C@H](NC(=O)c1nn(Cc2ccc(F)cc2)c2ccccc12)C(N)=O,,0.24%,
CC(=O)OC[C@]12C[C@H](O)C(C)=C[C@H]1O[C@@H]1[C@H](O)[C@@H](OC(C)=O)[C@@]2(C)[C@]12CO2,,,32.1 nM (active)
CC12CCC3C(C1)c1c(cc(O)c(C(=O)c4ccccc4)c1OC3(C)C)O2 (stereo not given),,-6.92%,
CC[C@@H]1C[C@H]2CC[C@H](O2)[C@H](C)C(=O)O[C@@H](C)C[C@@H]2CC[C@@H](O2)[C@@H](C)C(=O)O[C@H](C)C[C@H]2CC[C@H](O2)[C@H](C)C(=O)O[C@@H](C)C[C@@H]2CC[C@@H](O2)[C@@H](C)C(=O)O1,,,96.8 nM (active)
C=CCC1([C@@H](C)CCC)C(=O)NC(=O)NC1=O,,-4.55%,
CCC(C)C1NC(=O)C2CCCN2C(=O)C(CC(C)C(=O)O)OC(=O)CCNC(=O)C(C)N(C)C(=O)C(C(C)C)N(C)C1=O (stereo not given) (cyclo([X5]PI[NMeV][NMeA][βAla]); configuration not given here),inactive,,
Fc1cc(F)c2c(c1)[C@H]1C=CC[C@H]1C(c1cccnc1)N2 (stereo not given in full),,,4110 nM (active)
O=Cc1ccccc1,,-11.1% and 0.83%,
CN[C@@]1(c2ccccc2Cl)CCCCC1=O,,-16.7%,
CCC(=O)O[C@](Cc1ccccc1)(c1ccccc1)[C@H](C)CN(C)C,,0.566%,
C=C(C)[C@@H]1[C@H]2OC(=O)[C@H]1[C@]1(O)C[C@H]3O[C@]34C(=O)O[C@H]2[C@]14C,inactive,,
CN1Cc2c(ccc3c2OCO3)[C@@H]2[C@H]1c1cc3c(cc1C[C@@H]2O)OCO3,,,2860 nM (active)

SMILES,outcome,max response,Potency
CCc1cc(OC)c(C[C@@H](C)N)cc1OC,,-13.5%,
CCC1CN2CCc3cc(OC)c(OC)cc3C2CC1CC1=NCCc2cc(O)c(OC)cc21 (stereo not given),,-7.09%,
CNC(C)CC1CCCCC1 (stereo not given),,-19.8%,
c1ccc(C2(c3ccccc3)OC[C@@H]([C@H]3CCCCN3)O2)cc1,,-9.58%,
CCCCCn1cc(C(=O)Oc2cccc3cccnc23)c2ccccc21,,-8.4%,
O=C1CN=C(c2ccccc2)c2cc(Cl)ccc2N1,,-13.7%,
CC(=O)O[C@H]1C[C@H](O[C@H]2[C@@H](O)C[C@H](O[C@H]3[C@@H](O)C[C@H](OC4CC[C@@]5(C)C(CC[C@@H]6[C@@H]5CC[C@]5(C)[C@@H](C7=CC(=O)OC7)[C@@H](O)C[C@]65O)C4)O[C@@H]3C)O[C@@H]2C)O[C@H](C)[C@H]1O[C@@H]1O[C@H](CO)[C@@H](O)[C@H](O)[C@H]1O (stereo not given in full),,,1300 nM (active)
Cc1cccc(NC(=O)NC2N=C(c3ccccc3)c3ccccc3N(CC(=O)c3ccccc3C)C2=O)c1 (stereo not given),,7.53%,
CN1C(=O)N(c2ccc(C#N)c(C(F)(F)F)c2)C(=O)[C@@]1(CO)c1ccccc1,,2.44%,
C=C1C(=O)O[C@@H]2[C@H]3C(=C)[C@@H](O)C[C@H]3C(=C)C[C@@H](O)[C@@H]12,,6.92%,
C=C1[C@@]23C(=O)O[C@H](C)[C@]24O[C@@]2(C(=C)[C@]5(C=CC(=O)OC5(C)C)CC[C@]32C)[C@H](O)[C@@]1(C)OC4=O,,-4.55%,
C[N+](C)(C)CC(=O)[O-],,9.58%,
C=CCN1CC[C@]23c4c5ccc(O)c4O[C@H]2[C@@H](O)CC[C@@]3(O)[C@H]1C5,,3.34%,
COc1cc2c(cc1O)C1(C)CCC(O)C(C)(C)C1CC2=O (stereo not given),inactive,,
CN1C(=O)[C@]23CC4C(C)(C)[C@@]5(C[C@@]41CN2CC[C@@]3(C)O)C(=O)Nc1c5ccc2c1OC=CC(C)(C)O2 (stereo not given in full),,1.88%,
CC(=O)O[C@H]1CN2CCC1CC2,inactive,,
O=C(CC1NCCC[C@H]1O)Cn1cnc2cc(Br)c(Cl)cc2c1=O (stereo not given in full),,-10.5%,
CN1CCc2cc3c(cc2[C@H]1[C@@H]1OC(=O)c2c1ccc1c2OCO1)OCO3,inactive,,
C[C@]12CC[C@H]3[C@@H](CCC4=C/C(=N/OCC(=O)O)CC[C@@]43C)[C@@H]1CC[C@@H]2O,inactive,,
NNC(=O)c1nn(Cc2ccc(Cl)cc2Cl)c2ccccc12,,-14.6%,
